Compounds without any hit were thinned out: in the full panel of roughly 83,000, 20% have a hit.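 Single-concentration screen, 48 h exposure, 96-well plates. Endpoint: percent growth. Below 10 = active.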 Calls of active or inactive are those of the source.
Tests used:
Assay in all cases: NCI-60 one-dose screen, 48 h (100 = growth as untreated, 0 = no growth, -100 = all killed)
Conditions in all cases: 10 µM unless noted
[1] = system: NCI/ADR-RES ovarian
[2] = system: T-47D breast
[3] = system: BT-549 breast
[4] = system: MDA-MB-435 melanoma
[5] = system: SW-620 colon
[6] = system: MCF7 breast
[7] = system: HCT-116 colon
[8] = system: HCC-2998 colon
[9] = system: KM12 colon

Measured: growth

COC(=O)[C@@H](C)C[C@H](Cc1ccccc1)NC(=O)c1nc([C@@H](C[C@H](C(C)C)N(C)C(=O)[C@@H](NC(=O)[C@H]2C[C@H](O)CCN2C)C(C)C)OC(C)=O)sc1C(C)C
inactive: [1] 38.9% | [2] 78.5% | [5] 21.9% | [6] 18.7% | [8] 14.1%
active: [3] -30.8% | [4] -48.3% | [7] 2.56% | [9] 0.729%

C[N+]12CN3CN(CN(C3)C1)C2
inactive: [1] 97.9% | [2] 93% | [3] 113% | [4] 101% | [5] 96.7% | [6] 97.3% | [7] 92.8% | [8] 99.3% | [9] 111%

CCC1(C(C)C)C(=O)NC(=S)NC1=O
inactive: [1] 115% | [2] 106% | [3] 113% | [4] 101% | [5] 97% | [6] 105% | [7] 106% | [8] 117% | [9] 100%

COC(=O)[C@@H](C)C[C@H](Cc1ccccc1)NC(=O)c1csc([C@@H](C[C@H](C(C)C)N(C)C(=O)[C@@H](NC(=O)[C@H]2CCCCN2C)c2ccc(F)cc2)OC(C)=O)n1
active: [1] 5.55% | [3] 0.368% | [4] -27.7% | [7] 3.28% | [9] -3.41%
inactive: [2] 45.7% | [5] 22.8% | [6] 22.3% | [8] 10.1%

COC(=O)CCc1c[nH]c2ccc(N(CCCl)CCCl)cc12
inactive: [1] 52.7% | [2] 60.2% | [3] 57.4% | [4] 74.1% | [5] 47.5% | [6] 30.9% | [7] 53.1% | [8] 84% | [9] 86.6%

CCn1c2ccccc2c2cc(C(=O)c3ccc(C)c4ccccc34)ccc21
active: [1] 6.35% | [4] -34.1%
inactive: [2] 53.6% | [3] 21.9% | [5] 11.8% | [6] 14.4% | [7] 12.1% | [8] 29.6% | [9] 13.4%

N#C[Se]CCN1C(=O)c2ccccc2C1=O
inactive: [2] 49.9% | [3] 34.3% | [4] 20.8% | [5] 23.9% | [6] 25.4% | [8] 53.1% | [9] 43%
active: [1] 9.97% | [7] 9.26%

Nc1c(F)cc(-c2nc3cc(F)ccc3[se]2)cc1Br
active: [2] -9.56% | [6] 2.12% | [8] -35.1%
inactive: [1] 89.8% | [3] 43% | [4] 94.2% | [5] 84.4% | [7] 15.5% | [9] 38.8%

N#C[Se]Cc1cc(-c2ccccc2)n(-c2ccc(S(N)(=O)=O)cc2)n1
inactive: [1] 35.4% | [8] 25.1%
active: [2] -1.52% | [3] -34.6% | [4] -28.8% | [5] -18.4% | [6] -26.1% | [7] -59.4% | [9] -78.9%

OCCCCCNC1CCCCC1
inactive: [1] 103% | [2] 95.4% | [3] 105% | [4] 104% | [5] 107% | [6] 103% | [7] 94.7% | [8] 104% | [9] 111%

COc1cc([C@@H]2c3cc4c(cc3[C@H](OC(C)=O)[C@H]3COC(=O)[C@H]23)OCO4)cc(OC)c1OC
inactive: [2] 57.8% | [3] 31.5% | [5] 27.3% | [6] 14.9% | [8] 15% | [9] 17.8%
active: [1] 3.8% | [4] -8.58% | [7] 7.01%

CC[C@H](C)[C@H](NC(=O)[C@H]1CCCCN1C)C(=O)N(C)[C@H](C[C@@H](OC(C)=O)c1cccc(C(=O)N[C@@H](Cc2ccccc2)C[C@H](C)C(=O)O)n1)C(C)C
inactive: [1] 15.6% | [2] 66.8% | [5] 28.3% | [6] 14.7% | [8] 17.1%
active: [3] -18.7% | [4] -48.8% | [7] -0.292% | [9] -6.52%

c1cnc2[nH]cc(-c3csc(-c4cn(CCCCN5CCOCC5)c5ccccc45)n3)c2c1
inactive: [1] 69.4% | [2] 36.1% | [3] 79.6% | [4] 24.4% | [5] 18.1% | [6] 25.1% | [7] 40.3% | [8] 56.9% | [9] 24.1%

Cc1c(C)c([N+](=O)[O-])c(C)c(C)c1[N+](=O)[O-]
inactive: [1] 107% | [2] 101% | [3] 106% | [4] 91.9% | [5] 112% | [6] 107% | [7] 115% | [8] 104% | [9] 110%

Cc1ccc(N2COOC3(OOC2)C2CC4CC(C2)CC3C4)cc1
inactive: [1] 95.6% | [2] 82.7% | [3] 95.7% | [4] 93.2% | [5] 108% | [6] 77.6% | [7] 89% | [8] 107% | [9] 90.6%

CCCCCCCOC(C(=O)OCCN(CC)CC)(c1ccccc1)c1ccccc1
inactive: [1] 97.8% | [2] 86% | [3] 88.3% | [4] 98.2% | [5] 77.3% | [6] 115% | [7] 58% | [8] 88.5% | [9] 78.4%

C/C(Cc1ccc(Cl)cc1)=C(\c1ccc(OCCN2CCOCC2)cc1)c1ccc(OC(=O)Cc2ccccc2)cc1
inactive: [1] 98.7% | [2] 66% | [3] 96.9% | [4] 98.6% | [5] 96.5% | [6] 69.4% | [7] 86.1% | [8] 91.3% | [9] 98%

Clc1ccc(COC(Cn2ccnc2)c2ccc(Cl)cc2Cl)cc1 (stereo not drawn)
inactive: [1] 23.3% | [2] 48.3% | [3] 55.9% | [4] 27.5% | [5] 34.3% | [6] 57.9% | [7] 33.6% | [8] 64.2% | [9] 29.1%

COC(=O)[C@@H](C)C[C@H](Cc1cn(C)c2ccccc12)NC(=O)c1csc([C@@H](C[C@H](C(C)C)N(C)C(=O)[C@@H](NC(=O)[C@H]2CCCCN2C)C(C)C)OC(C)=O)n1
inactive: [1] 20.7% | [2] 67.7% | [5] 26.8% | [6] 17.8% | [8] 17.3%
active: [3] -15.9% | [4] -41.5% | [7] 6.08% | [9] 9.11%

CCOC(=O)[C@@H](C)C[C@H](Cc1ccccc1)NC(=O)c1csc([C@@H](C[C@H](C(C)C)N(C)C(=O)[C@H](CC)NC(=O)[C@H]2CCCCN2C)OC(C)=O)n1
active: [1] 7.74% | [3] -18.9% | [4] -35.7% | [7] -7.81% | [8] 3.85% | [9] 4.85%
inactive: [2] 53.1% | [5] 30.3% | [6] 18.8%

CSc1nc(Cl)cc(N2CC2)n1
inactive: [1] 119% | [2] 108% | [3] 111% | [4] 116% | [5] 105% | [6] 105% | [7] 105% | [8] 138% | [9] 111%

COc1ccc2c(c1)c(-c1nc(-c3c[nH]c4ncccc34)cs1)cn2CCN1CCOCC1
active: [2] -1.96% | [6] 5.06%
inactive: [1] 38.7% | [3] 50.6% | [4] 73% | [5] 75.5% | [7] 52.5% | [8] 74.1% | [9] 20.2%

CCN(CC)c1ccc2c(c1)OC(N)=C(C#N)C2c1cc(OC)c2c(c1)OCO2 (stereo not drawn)
inactive: [2] 57.1% | [3] 16.6% | [5] 20.6% | [6] 14.4%
active: [1] -5.05% | [4] -13% | [7] -8.55% | [8] -3.32% | [9] 2.07%

COC(=O)[C@@H](NC(=O)c1cn(CCC2CCCCC2)c2ccccc12)C(C)(C)C
inactive: [1] 73.6% | [2] 61.9% | [3] 84.1% | [4] 83.3% | [5] 86.3% | [6] 75% | [7] 64.2% | [8] 86.3% | [9] 69.8%

CC(=O)[O][Hg][O]C(C)=O
inactive: [1] 108% | [2] 52.9% | [3] 103% | [4] 85.7% | [5] 85.6% | [6] 55.9% | [7] 95.7% | [8] 120% | [9] 87.5%

N#CC1C(C#N)C2CCC1C1C2N1c1ccccc1 (stereo not drawn)
inactive: [1] 111% | [2] 108% | [3] 98.1% | [4] 107% | [5] 100% | [6] 101% | [7] 95.1% | [8] 102% | [9] 102%

COc1ccc2c(c1)c(-c1nc(-c3cn(C)c4ncccc34)cs1)cn2CCN1CCOCC1
inactive: [1] 30.6% | [2] 20% | [3] 54.7% | [4] 72.9% | [5] 55.8% | [6] 13.5% | [7] 34.4% | [8] 95.6% | [9] 22.7%
